About 14,000 (4.5%) of roughly 310,000 compounds showed an effect of 50% or more. Effects have a minus sign here. Many of the other results were omitted from the sample, so strong results are more common in it than they were.
target: human ether-à-go-go-related gene (hERG) potassium channel (human, UniProt Q12809); experiment: primary screen, population patch clamp on CHO cells stably expressing hERG; higher = less effect of the substance
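Further: peak tail current of the secondary pulse compared with the same well before compound.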

Sequence of human ether-à-go-go-related gene (hERG) potassium channel (Q12809 whole entry, looked up): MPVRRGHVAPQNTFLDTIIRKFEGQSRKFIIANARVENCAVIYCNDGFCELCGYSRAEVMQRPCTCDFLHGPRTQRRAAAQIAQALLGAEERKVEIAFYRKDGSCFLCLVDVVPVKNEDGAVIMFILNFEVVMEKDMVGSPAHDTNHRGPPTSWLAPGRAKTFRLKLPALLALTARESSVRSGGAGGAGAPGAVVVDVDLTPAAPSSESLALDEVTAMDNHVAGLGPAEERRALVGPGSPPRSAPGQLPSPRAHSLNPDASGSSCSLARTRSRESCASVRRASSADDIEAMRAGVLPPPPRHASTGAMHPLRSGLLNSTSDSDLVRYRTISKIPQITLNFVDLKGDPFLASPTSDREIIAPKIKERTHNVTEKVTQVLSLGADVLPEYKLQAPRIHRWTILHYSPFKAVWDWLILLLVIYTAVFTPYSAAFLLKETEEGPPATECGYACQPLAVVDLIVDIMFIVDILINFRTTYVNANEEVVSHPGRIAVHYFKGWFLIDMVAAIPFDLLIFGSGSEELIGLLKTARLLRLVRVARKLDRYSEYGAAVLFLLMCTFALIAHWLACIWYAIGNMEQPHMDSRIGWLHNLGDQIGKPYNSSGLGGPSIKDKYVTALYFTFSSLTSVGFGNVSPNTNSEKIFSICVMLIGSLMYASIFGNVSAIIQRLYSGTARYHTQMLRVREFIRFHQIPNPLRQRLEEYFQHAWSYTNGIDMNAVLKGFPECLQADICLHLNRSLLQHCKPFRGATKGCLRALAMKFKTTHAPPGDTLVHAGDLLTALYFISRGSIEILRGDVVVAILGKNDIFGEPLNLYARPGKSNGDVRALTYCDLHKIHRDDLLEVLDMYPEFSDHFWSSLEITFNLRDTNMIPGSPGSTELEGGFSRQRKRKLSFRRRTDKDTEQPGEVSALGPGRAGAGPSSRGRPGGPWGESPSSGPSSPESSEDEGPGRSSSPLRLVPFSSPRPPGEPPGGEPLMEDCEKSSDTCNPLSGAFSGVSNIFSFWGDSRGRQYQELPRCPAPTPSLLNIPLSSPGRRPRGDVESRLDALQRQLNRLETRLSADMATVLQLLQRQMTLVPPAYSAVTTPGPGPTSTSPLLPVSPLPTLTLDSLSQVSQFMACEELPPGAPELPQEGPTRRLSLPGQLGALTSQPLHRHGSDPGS

Structure (SMILES)	hERG current change (%, negative = inhibition) at 10uM [%]
COC(=O)Cc1c(O)ccn(CCc2ccccc2)c1=O	51.2
O=C(NCc1ccco1)C(=O)NCC(c1ccco1)N1CCOCC1 (stereo not drawn)	13
COc1ccccc1C(=O)Nc1c2c(nn1-c1ccc([N+](=O)[O-])cc1)CS(=O)(=O)C2	11.7
COc1ccc(C2CC(=O)N(CCC[NH+](C)CCc3ccc(OC)c(OC)c3)C2)cc1.O=C([O-])C(=O)[O-] (stereo not drawn)	-74.7
O=C(CSc1n[nH]c(=O)[nH]c1=O)c1ccc(Cl)cc1Cl	16.1
CCOC(=O)c1c(Nc2ccccc2N)cc(C)nc1C	-13.9
O=C(NC1CC1)C1CCN(C2CCN(C(=O)/C=C/c3ccc(F)cc3)CC2)CC1	-62.9
COc1ccc2[nH]c(C)c(CCNCc3cn(C)c4ccccc34)c2c1.O=C(O)C(=O)O	-27.8
COc1cc(NC(=O)COC(=O)CO/N=C(\C)c2ccc3c(c2)OCO3)cc(OC)c1	14.6
Cc1nn(CCCC(=O)N2CCc3ccccc3C2)c(=O)c2cc3sccc3n12	-75.5
CCOc1ccc(/C=N/NC(=O)c2ccc(Cn3cc([N+](=O)[O-])cn3)o2)cc1	-31.4
O=C(CSc1nnc(-c2ccc(S(=O)(=O)N3CCOCC3)cc2)o1)c1ccccc1F	1.84
CC(=O)Nc1cc2c(cc1Br)OCCO2	21.5
CSC1=N/C(=C\c2ccc3c(c2)OCO3)C(=O)S1	12.3
O=C(Cn1cc2c(n1)CCCC2)NCCCN1CCN(c2ccccc2F)CC1	-31.1
COCCn1c(SCc2ccc(OC)c(F)c2)nc2ccccc2c1=O	-2.82
CCOC(=O)C1=C(N)n2c(s/c(=C/c3ccco3)c2=O)=C(C(=O)OC)C1c1ccco1 (stereo not drawn)	-2.57
COc1ccc(OC)c(N(CC(=O)NCCSCc2ccco2)S(=O)(=O)c2ccccc2)c1	-69.2
c1ccc(-c2oc3ncnc(NCCCN4CCOCC4)c3c2-c2ccccc2)cc1	-87.1
CN(C(=O)Cn1c(=O)oc2ccccc21)C1CCCCC1	-1.73
O=C(COc1ccc(Cl)cc1)N1CCN(C/C=C/c2ccccc2)CC1	-70.7
Cc1sc(NC(=O)c2ccco2)c(CN2CCC(C)CC2)c1C	-16.2
CCC1CCCCN1CCCNC(=O)C(C)n1nc(C)c2sc3ccccc3c2c1=O (stereo not drawn)	-69.8

Structure (SMILES)	hERG current change (%, negative = inhibition) at 10uM [%]
O=C(O)c1cc2c(s1)-c1ccccc1OC2	9.73
CN(C)CCOC(=O)c1ccc2c(c1)S(=O)(=O)c1ccccc1C2=O.Cl	-6.3
CCn1cc(C(=O)OCC(=O)OC2CC(C)CCC2C(C)C)c(=O)c2ccc(C)nc21 (stereo not drawn)	-51.8
Cc1ccc(CNC(=O)CSc2ccsc2[N+](=O)[O-])cc1	-4.87
COc1ccccc1N1CCN(CC(O)COc2ccc(C)c(C)c2)CC1.Cl (stereo not drawn)	-55.9
CCc1ccc(NC(=O)C2CCN(c3ncnc4c3nc3n4CCCCC3)CC2)cc1	-6.35
CN(C(=O)CSc1nnc(Cc2ccccc2F)n1N)C1CCS(=O)(=O)C1 (stereo not drawn)	9.76
COc1cccc(CNc2ccccc2O)c1OCc1ccccc1F	-1.17
Cc1coc2c(C)c3oc(=O)c(CCC(=O)N4C[C@H]5C[C@@H](C4)c4cccc(=O)n4C5)c(C)c3cc12	-50.6
Cc1cc(C(F)(F)F)nn1Cc1n[nH]c(=S)n1-c1ccc(Cl)cc1	20.3
COc1ccc(N(CC(O)CN2CCOCC2)S(=O)(=O)c2ccccc2)cc1 (stereo not drawn)	-12.1
O=C1N(Cc2cccnc2)C[C@@H]2C[C@@H](c3ccc(-c4ccccc4)cc3)N3CCC[C@@]123	-71.3
CC(=O)O[C@@H]1/C=C/[C@](C)(O)C[C@@H](C)C/C=C/[C@H]2[C@@H]3O[C@]3(C)[C@@H](C)[C@H]3[C@H](Cc4ccccc4)NC(=O)[C@@]312	16
Cc1cc(C)n(S(=O)(=O)c2cccc([N+](=O)[O-])c2)n1	3.73
O=C(NCC1CCCN(Cc2ccccc2F)C1)c1cccc(C(F)(F)F)c1 (stereo not drawn)	-52.1
Cc1ccc(/C=N/NC(=O)CN2CCN(Cc3ccccc3)CC2)o1	-11.7
COC(=O)c1ccc(/C=C/c2c(-c3ccc(OC)cc3)oc3ccc(N4CCOCC4)cc23)cc1	25.7
CCN(C(=O)CSc1nc(N)cc(=O)[nH]1)c1c(N)n(Cc2ccccc2)c(=O)[nH]c1=O	2.41
COc1ccc(OCC(=O)N2CCN(C(C)C)CC2)cc1.O=C(O)C(=O)O	6.62
CCN1CCN(C(CNS(=O)(=O)c2ccccc2)c2cccnc2)CC1 (stereo not drawn)	-39.2
Cn1c2ccccc2c2ncn(Cc3ccc(F)cc3)c(=O)c21	8
CCOC(=O)C1CCN(CC(O)COc2ccc(C(C)=O)cc2)CC1.Cl (stereo not drawn)	-47.7
COc1ccc(N2CCN(C(=O)c3cc(=O)c4cc(Cl)ccc4o3)CC2)cc1	-76.3

Structure (SMILES)	hERG current change (%, negative = inhibition) at 10uM [%]
CCOC(=O)c1c(C)[nH]c(C(=O)COC(=O)c2ccccn2)c1C	-17
CCc1ccc2nc(N=C(N)N)nc(C)c2c1	-14.3
O=S(=O)(O)c1ccc(N=NNc2ccc(Br)cc2)cc1	30.7
COc1ccc(OCCSc2nnc(CCNC(=O)c3ccc(OC)cc3)n2C)cc1	-6.83
O=C(Nc1ccc2nc(C3CC3)n(Cc3ccccc3)c(=O)c2c1)C1CC1	-6.15
COc1ccc(CC(=O)Nc2c(C(=O)N3CCN(c4ccccc4)CC3)oc3ccccc23)cc1OC	-32.4
Cn1c(=O)[nH]c(=O)c2c1nc(SCCO)n2CCCc1ccccc1	-4.68
Cc1cc(C)cc(NC(=S)N2CCN(C(=O)c3ccco3)CC2)c1	-0.347
CCCOc1ccccc1N/C(=N\S(=O)(=O)c1ccc(C)cc1)Nc1nc(C)cc(C)n1	26.1
CC1CCN(C(=O)COc2ccc3ccccc3c2Br)CC1	11.8
COc1ccc(CN2CCN(Cc3ccccc3F)CC2)cc1.O=C(O)C(=O)O	-43.2
Fc1ccccc1CSc1nnc2ccc(-c3ccncc3)nn12	-43.1
COc1cc2c(cc1OC)C(c1ccccc1)N(C(=O)c1cccc(S(C)(=O)=O)c1)CC2 (stereo not drawn)	-24
Cc1c(Br)c([N+](=O)[O-])nn1CC(=O)Nc1ccc(C(N)=O)cc1	-2.84
CCOc1ccccc1N1CCN(C/C=C/c2ccc(N(C)C)cc2)CC1	-60.1
COc1c(C)cccc1C(=O)Nc1ccc(N2CCN(S(C)(=O)=O)CC2)cc1	5.12
Cc1cc(=O)oc(C)c1C(=O)NCc1ccccc1	11.2
COc1ccccc1N(CC(=O)NCCSCc1ccc(Cl)cc1)S(C)(=O)=O	-0.283
O=C(CCN1C(=O)[C@@H]2Cc3ccccc3CN2C1=O)NCc1ccccc1	-12
CCN(CC)CCCNC(=O)C1CCN(C(=O)c2cc3sccc3n2Cc2ccc(F)cc2)CC1	-2.11
Cc1ccc(N(CC(=O)NC2CCCC2)C(=O)CCC(=O)Nc2nc(C)cs2)cc1	-11.9
Cc1ccc(S(=O)(=O)n2c(C)nc3cc(C)ccc32)cc1	-3.01
O=C(CSc1nnc2ccc(-c3cccnc3)nn12)Nc1ccc(F)cc1	-63

Structure (SMILES)	hERG current change (%, negative = inhibition) at 10uM [%]
Cc1cc(NC(=O)c2noc3c2CCc2ccccc2-3)no1	11
CCOC(=O)c1ccc(-n2ccnc2)c(NC(=O)c2cccc(Br)c2)c1	-42.1
COc1ccc(C(=O)c2c3ccccc3[n+]([O-])n2CCC[NH3+])cc1.O=C([O-])C(F)(F)F	-28.9
COc1ccc(C(CC(=O)N2CCCC2)c2c(OC)cc(OC)c3c(-c4ccccc4)cc(=O)oc23)cc1 (stereo not drawn)	-5.46
Cc1c(N/C(=N/S(=O)(=O)c2ccccc2)c2ccc(Cl)cc2)c(=O)n(-c2ccccc2)n1C	-30.7
COc1ccc2c(c1)C=C(C(=O)OCc1cccnc1)CO2	3.63
O=C(CCNC(=O)C1CCN(S(=O)(=O)c2ccccc2)CC1)NCc1ccc(Cl)cc1	8.88
Cc1ccc(C)c(N2CCN(CCCNC(=O)Cn3cc4c(n3)CCCCC4)CC2)c1	-69.3
O=C(CCc1ccccc1)N1CCCN(C(=O)CCc2ccccc2)CC1	-51.5
N#CCC(=O)N1CCn2c1nc1ccccc12	17.2
Cc1ccc2c(c1)N(C(=O)CCC(=O)NCCCN(C)Cc1ccccc1)CCO2	-68.3
COc1ccc(CC(=O)Nc2ccc(-c3noc(COc4ccccc4C)n3)cc2)cc1	2.1
COc1ccc(/C=N/NC(=O)c2ccncc2)cc1OC	15.5
CC(=O)O.CN1CCCC(CN2c3ccccc3Sc3ccccc32)C1 (stereo not drawn)	-28.4
CCOC(=O)C1C2C=CC3(CN(Cc4cccs4)C(=O)C13)O2 (stereo not drawn)	1.73
CCOC(=O)c1c(NC(=O)CSc2nc3ccccc3[nH]2)sc2c1CC(C)(C)NC2(C)C	-45.2
CCOc1cc2[nH]c(=S)n(CCCN3CCCC3=O)c(=O)c2cc1OCC	-23.5
Cn1nc(-c2ccccc2)c(-c2nc(-c3ccc(Cl)cc3)no2)c1Cl	6.65
Cc1ccc(-c2nn(-c3ccc(F)cc3)cc2C(=O)N2CCN(C3CCS(=O)(=O)C3)CC2)cc1 (stereo not drawn)	-61.6
COc1ccc(Nc2nc(N)nc(CN3CCN(c4ccccn4)CC3)n2)cc1	-65.1
Cn1c(CS(=O)Cc2c(Cl)cccc2Cl)nnc1SCc1c(Cl)cccc1Cl (stereo not drawn)	-45.1
